Screening results deposited in PubChem BioAssay by National Center for Advancing Translational Sciences (NCATS).
CCT modulator: High-Throughput Screening for Modulators of Cytosolic Chaperonin Activity. purified chaperonin ATPase assay, HTRF ADP detection, 30 min. activity change, % (no concentration beside the values), hits read low. hit rate 0.3% among 360,000; in the data active = activity change below about -30%; also: % is scaled to controls: 0 for no effect and ±100 for the full control effect
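First, chaperonin was dispensed at 40 nM or 20 nM final depending on batch activity. Next, compounds were pinned at 76 uM and ATP added at 10 uM. After 30 min at 37 °C, ADP detection reagents ran 30 min at ambient temperature.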
uPA generation: qHTS for Inhibitors of Cell Surface uPA Generation | cell surface uPA generation assay, qHTS | Potency, µM (doses to about 38.3 µM), inactives show top-dose activity change, negative = inhibition, most hits filed as inhibitors | hit rate 0.31% among 330,000 | AID 540303, 2011; active = well fitted inhibition curve with a large enough effect; inconclusive = small, poorly fitted or top-dose-only effect; inactive = no such curve, though single readings can be large or run the other way; tested in mouse RAW 264.7 cells; also: potency is read from the fitted curve at half-maximal effect; % is scaled to controls: 0 for no effect and ±100 for the full control effect; nearly all actives have a fitted effect of over 55% in size
gsp ag: qHTS for Agonist of gsp, the Etiologic Mutation Responsible for Fibrous Dysplasia/McCune-Albright Syndrome: qHTS; gsp mutant cells, cAMP HTRF, 30 min; Potency, µM (highest dose often 76.9 µM), for inactives: at the top dose activation (cAMP increase), actives largely listed as activators; hit rate 0.13% among 340,000; AID 624287, 2012; active = well fitted activation curve with a large enough effect; inconclusive = small, poorly fitted or top-dose-only effect, or another doubt; inactive = no such curve, though single readings can be large or run the other way; cell line not stated here;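 also: phosphodiesterase inhibitor Ro 20-1724 added with compounds to block cAMP breakdown; potency is read from the fitted curve at half-maximal effect; nearly all actives have a fitted effect of over 60% in size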
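Cells stably selected in G418 were plated at 2000/well, grown 16-24 hr, then given compounds in DMSO with the PDE inhibitor […] (300 uM solution added) for 30 min at 37C; cAMP was read by HTRF.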
MmCpn inh: Inhibitors of TCP-1 ring complex (TRiC) of Methanococcus maripaludis (MmCpn): qHTS | purified Mm-Cpn ATPase, ADP Transcreener TR-FRET | Potency, µM (doses to about 76.9 µM), without a hit: top-dose activity, negative = inhibition, actives largely listed as inhibitors | hit rate 0.031% among 330,000; active = well fitted inhibition curve with a large enough effect; inconclusive = small, poorly fitted or top-dose-only effect; also: potency is read from the fitted curve at half-maximal effect; % is scaled to controls: 0 for no effect and ±100 for the full control effect; nearly all actives have a fitted effect of over 80% in size
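Quantitative HTS used 25 nM Mm-CPN and 10 uM ATP in magnesium/KCl Tris buffer, pH 7.4, with 1 mM DTT. Hydrolysis ran 30 min at 37°C; ADP was read by HTRF.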
gsp antag: qHTS for Antagonists of gsp, the Etiologic Mutation Responsible for Fibrous Dysplasia/McCune-Albright Syndrome: qHTS; gsp-mutant cells, cAMP HTRF, 30 min; Potency, µM (doses to about 76.9 µM), inactives show top-dose activity change, negative = inhibition, usual class: inhibitors; hit rate 0.4% among 340,000; AID 624288, 2012; calls by dose curve; cell line not stated here;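 also: intracellular cAMP measured with PDE inhibitor Ro 20-1724 present during compound exposure; potency is read from the fitted curve at half-maximal effect; % is scaled to controls: 0 for no effect and ±100 for the full control effect; nearly all actives have a fitted effect of over 65% in size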
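HTRF cAMP measurement after 30 min RT detection following 30 min, 37C compound treatment alongside […] (added as 300 uM solution) in G418-selected cells seeded at 2000/well and grown 16–24 h.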
TSHR antag: Antagonists of the Thyroid Stimulating Hormone Receptor: HTS campaign | hit rate 0.2% among 330,000 | Thyrotropin receptor (Homo sapiens), P16473 | activity change, negative = inhibition, % at 11.5 µM | TSHR-expressing cells, TSH-stimulated cAMP HTRF, 2 h; hits give low values;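 active = activity change below a set negative limit, meaning inhibition stronger than a set level, cut at about -70% in these data; inconclusive = activity change between two set negative limits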; also: % is scaled to controls: 0 for no effect and ±100 for the full control effect
Target sequence (P16473 whole entry, looked up): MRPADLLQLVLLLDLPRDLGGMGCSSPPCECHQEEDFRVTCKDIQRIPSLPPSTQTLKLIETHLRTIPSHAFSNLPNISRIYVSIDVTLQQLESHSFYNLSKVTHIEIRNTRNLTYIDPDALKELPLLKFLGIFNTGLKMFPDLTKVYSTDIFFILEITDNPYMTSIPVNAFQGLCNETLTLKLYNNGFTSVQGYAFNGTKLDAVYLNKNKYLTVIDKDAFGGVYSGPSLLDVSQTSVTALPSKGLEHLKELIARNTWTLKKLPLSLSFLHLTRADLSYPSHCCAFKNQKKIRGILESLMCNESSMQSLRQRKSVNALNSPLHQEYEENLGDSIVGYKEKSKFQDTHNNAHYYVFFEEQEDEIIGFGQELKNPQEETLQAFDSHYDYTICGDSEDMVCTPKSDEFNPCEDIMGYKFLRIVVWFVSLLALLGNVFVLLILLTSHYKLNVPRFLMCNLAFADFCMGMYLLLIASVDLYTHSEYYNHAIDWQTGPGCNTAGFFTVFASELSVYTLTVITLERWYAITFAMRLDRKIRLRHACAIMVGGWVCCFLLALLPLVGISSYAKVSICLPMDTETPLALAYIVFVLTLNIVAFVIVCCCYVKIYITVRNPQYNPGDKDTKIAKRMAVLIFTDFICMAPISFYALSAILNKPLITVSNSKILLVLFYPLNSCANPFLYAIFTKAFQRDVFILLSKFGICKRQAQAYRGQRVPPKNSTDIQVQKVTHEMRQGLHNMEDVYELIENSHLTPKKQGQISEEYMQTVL
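TSHR-expressing cells, 200/well, pre-treated with compound, then stimulated with EC80 TSH (4nM final) for 2 hours at 37 deg C. cAMP measured by competitive HTRF: anti-cAMP cryptate antibody in lysis buffer plus cAMP-d2, read after 30 minutes at room temperature.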
An asterisk follows results filed as active; ? = inconclusive; . = no result shown; [ ] = remark or other dose. Shown are actives, neighbours in structure and some others; about 1.2% of the full set was active somewhere.

SMILES	CCT modulator	uPA generation	gsp ag	MmCpn inh	gsp antag	TSHR antag
CCc1noc(C)c1C(=O)Nc1nc(-c2ccc(OC)c(OC)c2)cs1	-1.7	-12.1%	?	-25.0%	-33.5%	-12.8
CCCCc1nnc(NC(=O)CCc2ccccc2)s1	-4.0	15.5%	-1.0%	-0.2%	11.9%	73.3
COc1ccc(C(C)=O)cc1COC(=O)CCNS(=O)(=O)c1ccc(C)c(C)c1	-2.1	1.2%	-24.3%	-1.4%	-18.1%	-3.9
Cc1ccc(Cn2ccsc2=NC(=O)CCl)cc1	-7.8	2µM*	-29.0%	-1.3%	-27.0%	6.4
O=C1/C(=C/c2ccccc2)SC(=S)N1CC(=O)N1CCCCC1c1cccnc1 (centres undefined)	0.3	?	30.4%	-0.5%	39.8µM*	-12.9
Cc1ccc2nc(-c3ccc(SCC(=O)N4CCc5ccccc54)nc3)[nH]c2c1	-43.6*	-8.0%	-6.2%	-1.8%	-13.6%	-17.7
Cc1ccc(N2Cc3ccccc3C2=O)cc1	0.0	8.91µM*	?	-0.1%	4.1%	2.0
COC(=O)Nc1cc(C(F)(F)F)ccc1N1CCN(c2ccccc2)CC1	-2.2	5.5%	-53.2%	0.4%	2.5%	6.6
CC1Cc2cc(/C(O)=C3/C(=O)C(=O)N(CCN4CCOCC4)C3c3cccc(O)c3)ccc2O1 (centres undefined)	-1.1	0.1%	-0.9%	0.6%	6.1%	3.8
O=C(CN1CCCCCC1=O)OCc1ncc(-c2ccccc2)o1	-3.0	0.0%	-19.3%	-2.4%	6.1%	10.8
COc1cc(CN2CCCC(C(=O)c3ccc(C(C)(C)C)cc3)C2)cc(OC)c1O (centres undefined)	-2.5	4.0%	-63.2%	-3.1%	4.6%	-0.2
CCN(CC)S(=O)(=O)c1cc(NC(=O)NCCCl)ccc1C	-0.6	3.9%	6.0%[15.4 µM]	2.1%	10.0%	-71.2*
Cc1ccc2nc(-c3cccnc3SCC(=O)N3c4ccccc4CC3C)[nH]c2c1 (centres undefined)	0.9	-12.1%	2.9%	50.1µM*	9.3%	11.8
COc1cc(/C=C2/SC(=O)NC2=O)ccc1Oc1ccc([N+](=O)[O-])cc1[N+](=O)[O-]	-0.9	-9.5%	?	1.3%	25.1µM*	-21.4
COc1ccc(-c2csc(NC(=O)C3CCN(c4ncnc5sc(C)c(C)c45)CC3)n2)cc1OC	1.7	-10.8%	8.2%[15.4 µM]	-7.7%	?	-77.2*
Cc1cc(/C=C2\SC(=S)N(Cc3ccco3)C2=O)c(C)n1-c1cccnc1	-2.5	1.9%	-26.0%	-0.4%	1.6%	-8.7
O=C(CCN1C(=O)/C(=C/c2ccccc2)SC1=S)NNC(=O)c1ccncc1	1.2	-0.5%	-30.8%	-0.2%	39.8µM*	8.3
COCCNC(=S)N(CCCN(C)C)Cc1cc2cc3c(cc2[nH]c1=O)OCCO3	-0.7	14.0%	?	-0.6%	50.1µM*	-2.4
CC(=O)Nc1cccc(C(=O)OCC(=O)N2CCN(C(=O)COC(=O)c3cccc(NC(C)=O)c3)CC2)c1	-4.1	-3.5%	0.8%	.	12.4%	.
CC(C)(CNC(=O)C1c2ccccc2-c2ccccc21)N1CCOCC1	0.0	1.8%	-10.4%	1.6%	3.3%	-82.2*
CN1CCN(C(=O)c2ccccc2NC(=O)c2ccccc2Br)CC1	0.1	-8.2%	-37.0%	1.7%	10.7%	-3.6
COC(=O)c1ccc(/C=C/c2nc3ccccc3c(=O)[nH]2)cc1	0.8	-0.4%	13.2%	0.8%	8.4%	-1.0
COc1cccc(N2CCN(S(=O)(=O)c3cccc4cccnc34)CC2)c1	-2.1	-4.0%	-54.4%	-4.1%	-13.7%	-4.5
COc1cc(C(=O)Nc2nnc(S(=O)(=O)N3CCCCCC3)s2)cc(OC)c1OC	-32.5*	3.1%	30.3%	-2.8%	-11.1%	-12.3
Cc1ccc(S(=O)(=O)Nc2ccc3c(c2)C(=O)N([C@H](C)CO)C[C@H](C)[C@@H](CN(C)C(=O)NC2CCCCC2)OCCCC[C@@H](C)O3)cc1	-2.5	.	-10.2%	.	.	.
SMILES	CCT modulator	uPA generation	gsp ag	MmCpn inh	gsp antag	TSHR antag
CC(=O)c1cccc(Nc2c3c(nc4ccccc24)CCC3)c1	-2.8	0.794µM*	11.3%	-0.1%	16.2%	-4.3
CC(Sc1nc2ccccc2c(=O)n1CCc1ccc(S(N)(=O)=O)cc1)C(=O)NC(N)=O (centres undefined)	-0.3	-0.2%	-2.4%[15.4 µM]	0.1%	-3.6%	-36.2
Cc1ccc(S(=O)(=O)N2CCOCC2)cc1C(=O)Nc1cccc(C(=O)NC2CC2)c1	-2.7	1.4%	-5.3%	1.5%	6.5%	11.0
CS(=O)(=O)Nc1ccc(C2=NN(C(=O)c3ccco3)C(c3cccc(F)c3)C2)cc1 (centres undefined)	-4.1	2.9%	-22.9%	2.0%	?	12.6
Cc1ccc(SCCNC(=O)c2ccc(C)c([N+](=O)[O-])c2)cc1	-0.3	-1.9%	-45.1%	-0.2%	?	-14.1
CCOCCn1ccc2c(OCC(=O)NCCc3ccc(OC)c(OC)c3)cccc2c1=O	1.4	-16.3%	-14.2%	0.4%	1.3%	-4.5
Cc1cc(C)c(C(=O)N2CCCC(N3CCN(c4cccc(C(F)(F)F)c4)CC3)C2)o1 (centres undefined)	-0.9	-9.9%	?	-0.2%	50.1µM*	-8.2
COC1=C(N)C(=O)c2nc(-c3nc(C(=O)O)c(C)c(-c4ccc(OC)c(OC)c4O)c3N)ccc2C1=O	-1.7	-84.1%	.	-11.4%	?	-72.0*
O=C(CSc1ccc2nnc(-c3ccncc3)n2n1)NCc1ccco1	0.1	14.4%	17.8µM*	2.9%	10.3%	14.5
CCc1ccc(OC(=O)/C=C/c2ccco2)cc1	-2.2	-7.0%	5.2%	-2.8%	2.0%	-16.4
COc1ccc(NC(=O)c2ccc(Cl)nc2)cc1S(=O)(=O)N1CCCCC1	-2.4	-7.8%	-1.2%[15.4 µM]	-1.0%	31.6µM*	0.2
CCOC(=O)Cc1csc(SCC(=O)c2c(N)n(CC(C)C)c(=O)n(C)c2=O)n1	-2.5	-11.2%	3.2%	-2.1%	11.2µM*	-31.4
Cc1ccc(-c2nnn(CC(=O)N(CCN3CCOCC3)C(C(=O)NC(C)(C)C)c3ccco3)n2)cc1 (centres undefined)	-63.3*	0.0%	-5.8%	-1.6%	-2.6%	6.1
c1ccc(CCNc2ncnc3nc[nH]c23)cc1	-1.2	-4.3%	-41.7%	0.4%	2.9%	-11.6
COC(=O)CN(c1ccc(C)cc1)S(=O)(=O)c1ccc2c(c1)n(C)c(=O)c(=O)n2C	-0.5	1.7%	6.2%	-3.6%	-8.0%	-95.6*
O=C(OCc1c(-c2ccccc2)ncc2ccccc12)c1cccs1	-1.1	-25.7%	.	-3.6%	-14.5%	1.7
COCCCN1C(=O)C(=O)/C(=C(/O)c2ccc(S(=O)(=O)N3CCCCC3)cc2)C1c1ccc(O)c(OC)c1 (centres undefined)	-2.0	1.8%	-0.4%	-0.7%	2.3%	-0.4
CCCOc1cccc(C(=O)Nc2ccc3c(c2)OCCO3)c1	-1.4	10µM*	-12.9%	1.8%	-12.0%	-7.8
CC1CC(=O)N(c2ccc(C(C)C)cc2)C(=O)C1	0.5	2.1%	?	-0.1%	-8.7%	-117.9*
